This note sets out measurements from PubChem BioAssay.

The test system of this experiment is Sonic hedgehog protein (Shh). Kind of experiment: small-molecule binders of Shh protein, primary screen, biochemical, small-molecule microarray, 635/667 nm fluorescence (AID 1151).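 Note: Shh protein binding to compounds spotted on small-molecule microarray slides; score combines spot fluorescence intensity with signal-to-noise across triplicate slides.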 To be noted: small-molecule microarray binding, 635 nm fluorescence; higher = more signal.
The molecule `CC(C)[C@@H](OCc1ccccc1)[C@H](C)C=NOC[C@@H](O)COCc1ccco1` yielded a composite z-score of -1.11. To `CC(C)(C)N1C(=O)[C@H]2[C@H]3[C@H](O)C=CC(=O)[C@@H]3CC[C@H]2C1=O` belongs 0.521. `CCOC(=O)[C@H](CC(C)C)NC(=O)CCC1CC(OC(=O)NCc2cccc3ccccc23)CC2(CCCC(COC(=O)NCCOC)O2)O1` (stereo not given in full) yielded a composite z-score of 1.03. In the case of `Cc1ccc(S(=O)(=O)n2c3ccccc3c3nnc(C(=O)c4ccccc4)nc32)cc1`, the composite z-score was found to be 0.766. Take `CCN1C(=O)[C@H]2[C@H]3[C@H](O)[C@H](O)CC(=NOC[C@H]4O[C@H](c5ccccc5)C=C[C@@H]4Oc4ccc(OC)cc4)[C@@H]3CC[C@H]2C1=O`: the composite z-score was 0.827. `Cc1cc2c(c(=O)o1)[C@@H](O)[C@H]1O[C@H]1C2=O` gave a composite z-score of 1.1. In the case of `C#CCCCON=C1C[C@@H](O)[C@@H](O)[C@@H]2[C@@H]3C(=O)N(c4cccc(Oc5ccccc5)c4)C(=O)[C@@H]3CC[C@H]12`, the composite z-score is -1.01. Molecule `CC(CCN1CCc2nc(-c3ccccc3)c(-c3ccccc3)cc2C1)=NOC[C@@H](O)[C@H]1O[C@@H]2OC(C)(C)O[C@@H]2[C@H]1O` yielded a composite z-score of 1.09. In the case of `CC(CCN1CCc2nc(-c3ccccc3)c(-c3ccccc3)cc2C1)=NOC[C@@H](O)COCc1ccco1`, the composite z-score is 1.31. The molecule `CSCC[C@@H]1NC(=O)CC=C[C@@H](C)COC(=O)[C@@H](C)COC1=O` displayed a composite z-score of 1.81.

The molecule `CC(=O)Nc1ccc([C@@H]2N[C@H](C(=O)O)CC[C@H]2C)cc1` came in with a composite z-score of 0.2. In turn, `C#CCCCON=C1[C@H]2CCn3c(=O)n(-c4ccccc4)c(=O)n3[C@H]2[C@H](O)[C@@H]2O[C@H]12` displayed a composite z-score of 0.504. To `COC(=O)[C@@H]1CC[C@H](C)[C@@H](c2ccc(C)cc2)N1C(=O)c1ccc(C=NOC[C@@H](C)[C@H](OCc2ccccc2)C(C)C)cc1` belongs 1.28.

For the molecule `CCOC(=O)[C@H](Cc1ccccc1)NC(=O)CCC1CC(OC(=O)NCc2cccc3ccccc23)CC2(CCCC(COC(=O)NCCC(C)C)O2)O1` (stereo not given in full), the composite z-score was -0.226. To `C=CC[C@@H]1C=C[C@H](ON=C2[C@H]3CCn4c(=O)n(-c5ccccc5)c(=O)n4[C@H]3[C@H](O)[C@@H]3O[C@H]23)[C@@H](CO)O1` belongs 0.23; to `CCOC(=O)[C@H](CC(C)C)NC(=O)CCC1CC(OC(=O)NCc2cccc3ccccc23)CC2(CCCC(COC(=O)NCCOc3ccccc3)O2)O1` (stereo not given in full), 0.805; to `C[C@@H](c1ccccc1)N1C(=O)[C@H]2[C@H]3[C@H](O)[C@H](O)CC(=NOCc4ccccc4)[C@H]3CC[C@H]2C1=O`, 0.378. `CCCNC(=O)OC[C@H]1O[C@H](CCON=C(C)CCN2CCc3nc(CC)c(CC)cc3C2)C=C[C@@H]1Oc1ccc(OC)cc1` yielded a composite z-score of 0.391. Under `CCCNC(=O)OC[C@H]1O[C@H](CCON=C(C)C)C=C[C@@H]1Oc1ccc(OC)cc1` stands -0.318; under `CC(=O)O[C@H]1C2=CO[C@H](C)[C@H]3[C@H]4C5=C([C@H](O)[C@H]6O[C@H]6C5=O)[C@H](OC4C)[C@@]23C(=O)[C@@H]2O[C@@H]21` (stereo not given in full), 0.604.

`C=CC[C@@H]1C=C[C@H](ON=C[C@@H](C)[C@H](OCc2ccccc2)C(C)C)[C@@H](CO)O1` displayed a composite z-score of -0.119.

Take `COC(=O)CC=C[C@@H](C)[C@@H](C=NOC(C)CN1CCCc2nc(C)c(C)cc21)OC` (stereo not given in full): the composite z-score was 0.655. Under `CC(CCN1CCCCc2nc(C)c(C)cc21)=NOC[C@@H](C)[C@H](OCc1ccccc1)C(C)C` stands -0.689; under `CON=C(C)CCC(=O)OC[C@H]1O[C@H](c2ccccc2)C=C[C@@H]1Oc1ccc(OC)cc1`, 0.556; under `CON=CC[C@@H]1C=C[C@H](OC(C)=O)[C@@H](COC(C)=O)O1`, 0.783. The molecule `Cn1c(=O)n2n(c1=O)[C@H]1[C@H](O)[C@@H]3O[C@@H]3C(=O)[C@H]1CC2` gave a composite z-score of 0.537. On to `COc1ccc(COC(=O)NN=C2C[C@@H](O)[C@@H](O)[C@@H]3[C@@H]4C(=O)N(Cc5ccccc5)C(=O)[C@@H]4CC[C@H]23)cc1`, for which the composite z-score is -1.44. For the molecule `C#CCCCON=C1C[C@@H](O)[C@@H](O)[C@@H]2[C@@H]3C(=O)N(C(C)(C)C)C(=O)[C@@H]3CC[C@@H]12`, the composite z-score is -1.22.

`C[C@@H](c1ccccc1)N1C(=O)[C@H]2[C@H]3[C@H](O)[C@H](O)CC(=NO[C@@H]4O[C@H](CO)[C@@H](O)[C@H](O)[C@H]4O)[C@H]3CC[C@H]2C1=O` returned a composite z-score of 0.457. Consider `CCOC(=O)CCN1C(=O)[C@H]2[C@H]3[C@H](O)[C@H](O)CC(=NOCc4ccccc4)[C@H]3CC[C@H]2C1=O`, for which the composite z-score is -0.212.
